Experimental data as given in PubChem BioAssay (NCI).
The panel holds about 83,000 compounds, 20% with a hit somewhere; the sample as a whole holds those more often.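 Cells were grown in 96-well plates and exposed to the test compound at a single concentration for 48 hours; results are reported as percent growth, with values below 10 considered active.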 Activity calls are given as the source filed them.

What follows are compounds tested on MDA-MB-468 breast (assay: NCI-60 one-dose screen, 48 h (100 = growth as untreated, 0 = no growth, -100 = all killed)). Conditions: 10 µM unless noted.

Structure (SMILES) | growth
COc1cc2nnc3c4cccnc4[nH]c3c2cc1OC | -69.9% (active)
Cn1cc(-c2nc(-c3c[nH]c4c(Cl)nccc34)cs2)c2cc(Br)ccc21 | 19.9% (inactive)
CCOC(=O)c1cc(-c2ccc([N+](=O)[O-])cc2)n(-c2ccc(C(=O)O)c(O)c2)c1C | 58.8% (inactive)
CC1CCN(CCCCCOc2ccc3oc4ccc(Cl)cc4c(=O)c3c2)CC1 | 54.5% (inactive)
O=C(c1ccccc1)c1ccc(O)c2ncccc12 | 25.6% (inactive)
COc1ccc(/C=C/c2cccc[n+]2C)cc1 | 73.8% (inactive)
Cc1cc(=O)[nH]n1-c1cc(Cl)ccc1N | 110% (inactive)
CCN(CC)S(=O)(=O)c1ccc(OC)c(NC(=O)c2[nH]c(C)c3c2CCCCC3=O)c1 | 10.7% (inactive)
COc1ccc2nc3cc(Cl)ccc3c(N3CCN(c4ccnc(Nc5ccc(F)cc5)n4)CC3)c2c1 | 63.8% (inactive)
N#C/C(=C\c1ccc(-c2cccc(C(F)(F)F)c2)o1)c1nc(-c2ccco2)cs1 | -37% (active)
CCN(CCC#N)c1ccccc1 | 118% (inactive)
Nc1ccccc1C(=O)Nc1ccc(Cl)cc1Cl | 94.5% (inactive)
COc1ccc(C2=C(c3cccc(OC)c3)C(=O)c3ccc(C)nc3C2=O)cc1 | -60.8% (active)
C=CCn1c(C)nc2ccc(Nc3nc(Nc4ccc5nc(C)n(CC=C)c5c4)c4ccccc4n3)cc21 | -92.8% (active)
Cc1ccc(CSc2nc(-c3ccc(Cl)cc3)c(C#N)c(N3CCOCC3)n2)cc1 | 84% (inactive)
CS(=O)(=O)c1ccc(/C(=N/N=C(N)N)c2ccc(Cl)cc2)cc1 | 68.5% (inactive)
CCN(CC)CCOC(=O)C(c1ccccc1)(c1ccccc1)C(C)C | 80% (inactive)
Cc1ccnc(Nc2ccc([N+](=O)[O-])c(NCCN3CCOCC3)n2)c1 | 26.3% (inactive)
CCOC(=O)CSc1nc(-c2cc(OC)ccc2OC)cc(-c2ccc(OC)cc2)c1C#N | 92.7% (inactive)
N#Cc1ccc(-c2csc(Nc3ccc4nc5n(c(=O)c4c3)CCC5)n2)cc1 | 105% (inactive)

Structure (SMILES) | growth
COC1/C=C/OC2(C)Oc3c(C)c(O)c4c(O)c(c(/C=N/N(c5ccccc5)c5ccccc5)c(O)c4c3C2=O)NC(=O)C(C)=C/C=C/C(C)C(O)C(C)C(O)C(C)C(OC(C)=O)C1C (centres undefined) | -44.7% (active)
Clc1ccc(/C=C2\CCCC3=C2N=C2SC=NN2C3c2ccc(Cl)cc2)cc1 (centres undefined) | 90.4% (inactive)
Cc1cc(N(CCCNc2ccnc3cc(Cl)ccc23)Cc2ccco2)nc(N2CCOCC2)n1 | 80.3% (inactive)
CN(CCNCc1ccccn1)CCNCc1ccccn1 | -15.6% (active)
Nc1ncnc2c1N=C(c1ccc3c(c1)OCO3)CC(c1cccc(Nc3ccnc4cc(C(F)(F)F)ccc34)c1)N2 (centres undefined) | 86.6% (inactive)
C[C@@H](CO)[C@@H]1CCC=C2CC[C@]3(C)[C@H](CC[C@@H]4[C@@]5(C)CCCNC(C)(C)[C@@H]5CC[C@]43C)[C@H]21 | -15.2% (active)
COC1=CC(c2ccc[nH]2)=N/C1=C\c1[nH]c(C)c(CC(=O)OCc2ccccc2)c1CCC(=O)OCc1ccccc1 | -31.2% (active)
OCCn1cc(-c2nc(-c3c[nH]c4ncccc34)cs2)c2cc(F)ccc21 | -11.1% (active)
COc1ccc(/C=C/C(=C/c2c(O)[nH]c3cc(Br)ccc23)N=O)cc1 | 114% (inactive)
O=C1OCC2=C1C(c1ccccc1)c1cc3c(cc1N2CCO)CCC3 (centres undefined) | 15% (inactive)
COc1ccc(-c2nnc(N3CCN(C(=O)CN4CCN(c5ccccc5)CC4)CC3)nc2-c2ccc(OC)cc2)cc1 | 41.4% (inactive)
O=C(Nc1ccccc1Cl)OCCN1CCOCC1 | 109% (inactive)
CCN(CC)CC(=O)Nc1ccc2ncnc(Nc3ccc(Oc4cccc(F)c4)c(Cl)c3)c2c1 | 13.6% (inactive)
NC[C@H](O)c1ccc(O)c(O)c1 | 111% (inactive)
CCn1cc(C(=O)O)c(=O)c2cnc(N3CCCC3)nc21 | 99.2% (inactive)
Cc1nc([P+](c2ccccc2)(c2ccccc2)c2ccccc2)c(N2CCCCC2)o1 | 0.108% (active)
O=Nc1ccc(NC(=O)Nc2ccc([N+](=O)[O-])cc2)cc1 | 96% (inactive)
Oc1c(I)cc(I)cc1CNCc1ccccn1 | 29.3% (inactive)
C[n+]1c2ccccc2nc2c(N)cc(N)cc21 | -5.14% (active)
